# Source: PubChem BioAssay (EPA / NIEHS)
# Calls of active or inactive are those of the source. How the source made its calls: active means hit-call score of the fitted dose curve at least 0.9, where 1 is the maximum; inactive means score below 0.9.
# Assay: ATG_TGFb_CIS: Attagene CIS-FACTORIAL HepG2 Assay for human Transforming Growth Factor (TGF) (AID 2282967)
# Details: HepG2 Attagene CIS TGFb reporter, mRNA transcription; actives raise or lower the signal
# Experimental: ATG_CIS is a cell-based, multiplexed-readout assay that uses HepG2, a human liver cell line, with measurements taken at 24 hours after chemical dosing in a 24-well plate.ATG_TGFb_CIS is one of 52 assay component(s) measured or calculated from the ATG_CIS assay. It is designed to make measurements of mRNA induction, a form of inducible reporter, as detected with fluorescence intensity signals by Reverse transcription polymerase chain reaction (RT-PCR) and Capillary electrophoresis technology.Data from the assay component ATG_TGFb_CIS was analyzed into 1 assay endpoint. This assay endpoint, ATG_TGFb_CIS, was analyzed with bidirectional fitting relative to DMSO as the negative control and baseline of activity. Using a type of inducible reporter, measures of mRNA for gain or loss-of-signal activity can be used to understand the reporter gene at the transcription factor-level as they relate to the gene TGFB1. Furthermore, this assay endpoint can be referred to as a primary readout, because this assay has produced multiple assay endpoints where this one serves a reporter gene function. To generalize the intended target to other relatable targets, this assay endpoint is annotated to the growth factor intended target family, where the subfamily is transforming growth factor beta.
# Human liver HepG2 cells are transiently transfected with multiple reporter transcription units (MRTUs) in 6-well plates using FuGene 6 reagent (Roche; 3 ml FuGene/1 mg DNA). The MRTU constructs are regulated by a cis-regulating element (promoter). […] A major difference between the CIS and TRANS system is that in CIS activities of endogenous TFs are measured, whereas the TRANS assay evaluates changes in activities of exogenous, chimeric NR-Gal4 proteins. […] At the end of 24 hour incubation, total RNA was isolated using TriZol reagent (Invitrogen). The isolated RNA is then reverse-transcribed using oligo(dT) primer and Mo-MLV reverse transcriptase (Invitrogen) with DNAse I (Ambion) treatment for 30 min. The one-tenth of the produced cDNA was amplified by PCR using Taq DNA polymerase (Invitrogen) and two reporter sequence-specific primers. The PCR products were fluorescently labeled by primer extension with 6-arboxyfluorescein (6-FAM) 5'-labeled reporter sequence-specific primer (2 min at 95 C, 20 s at 68 C and 10 min at 72 C) and these products were digested with 5U of HpaI (New England Biolabs) for 2h at 37 C. The fragments were purified using Qiaquick PCR columns (Qiagen), analyzed on an ABI 3130xL genetic analyzer (Applied Biosystems) with peak positions identified by using a set of X-rhodamine (ROX)-labeled MapMarker1000 molecular weight standards (BioVentures). The raw capillary electrophoresis data was processed using Attagraph software (Attagene).
SMILES,outcome,AC50
CCOC(=O)CC(=O)c1ccccc1,inactive,–
CC(C)c1ccc2ncccc2c1,inactive,–
COc1ccc(C(=O)c2ccccc2)c(O)c1,–,156 µM (active)
CC(C)C(=O)OCCOc1ccccc1,inactive,–
CCOC(=O)C1=NOC(c2ccccc2)(c2ccccc2)C1,inactive,–
CC(C)(c1ccccc1)c1ccc(Nc2ccc(C(C)(C)c3ccccc3)cc2)cc1,inactive,–
CC(C)C(=O)OCCc1ccccc1,inactive,–
CCCCCOC(=O)CCCCC,inactive,–
C=C(C)C1CC=C(C)CC1 (stereo not given),inactive,–
COc1ccc(C(=O)/C(Br)=C\C(=O)O)cc1,inactive,–
C[Si]1(C)O[Si](C)(C)O[Si](C)(C)O[Si](C)(C)O[Si](C)(C)O1,inactive,–
CCCCC(=O)O,inactive,–
Cc1c(C(=O)c2c[nH]n(C)c2=O)ccc(S(C)(=O)=O)c1C1=NOCC1,inactive,–
C=C1C[C@H]2[C@@H]3C=C(C)C4=CC(=O)CC[C@]4(C)[C@H]3CC[C@]2(C)[C@@]1(OC(C)=O)C(C)=O,inactive,–
C=C(C)C(=O)OCCOC(=O)C(=C)C,inactive,–
O=C(O)C(F)(F)C(F)(F)C(F)(F)C(F)(F)C(=O)O,inactive,–
Cc1c(Cl)cccc1Cl,inactive,–
CCC(C)c1ccccc1 (stereo not given),inactive,–
C=C(C)[C@@H]1CC=C(C)CC1,inactive,–
CCOc1ccc(NC(N)=O)cc1,inactive,–

SMILES,outcome,AC50
O=c1c(O)c(-c2ccc(O)cc2O)oc2cc(O)cc(O)c12,inactive,–
CC1=CP(=O)(c2ccccc2)CC1 (stereo not given),inactive,–
CC(C)(O)Cc1ccccc1,inactive,–
CCCCCCO,inactive,–
O=C(O)c1cc(O)c2ccccc2c1O,–,33.4 µM (active)
C=CCCCCCCCCOC(C)=O,inactive,–
C=CC(C)(CCC=C(C)C)OC(=O)C=Cc1ccccc1 (stereo not given),inactive,–
CC(=O)OC1CCCCC1,inactive,–
CCN1CCCC1=O,inactive,–
O=C1CCCN1C1CCCCC1,inactive,–
Nc1nc(N)nc(-c2ccccc2)n1,inactive,–
CCCCCCCCCCCCCCCCCCOS(=O)(=O)O,inactive,–
CC(C=O)c1ccccc1 (stereo not given),inactive,–
Nc1ccc(Cl)c(N)c1,inactive,–
COC(OC)(C(=O)c1ccccc1)c1ccccc1,–,138 µM (active)
CC(C)(CO)COC(=O)C(C)(C)CO,inactive,–
CCCSSCCC,inactive,–
CCCC/C=C/C=C\C=O,inactive,–
C/C=C/C=C/CCCCCCCO,inactive,–
COC(Cc1ccccc1)OC,inactive,–
